# Shown are actives, neighbours in structure and some others; about 6.2% of the full set was active somewhere.
# HT1080 IDH1KD tx – HT-1080 IDH1 knockdown cell toxicity (counter line); HT-1080 IDH1 knockdown viability, ATP luminescence, 48 h; Potency, µM (highest dose often 46.1 µM), without a hit: at the highest dose activity, negative = toxicity, hits mostly cytotoxic; 2% of 360,000 active;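 further: 0% = DMSO wells and -100% = cell-free medium wells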
#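 CellTiter-Glo luminescence after 48 h compound exposure at 37 degrees C of IDH1-knockdown HT-1080 cells in 5% FBS RPMI. %Activity scaled between DMSO wells and cell-free media wells, with curves fitted and assigned curve classes.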
# KB-V1 MDR tox – KB-V1 MDR subline cytotoxicity. KB-V1 MDR cells viability, CellTiter-Glo, 72 h. Potency, µM (highest dose often 46.1 µM), actives largely listed as cytotoxic. 3.4% of 400,000 active. AID 1347076; further: on the % scale 0 is the no-effect control and ±100 the full control effect; nearly all actives have a fitted effect of over 60% in size
#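 qHTS viability screen in drug-selected KB-V1 MDR cells: 72 h compound treatment at 37 degrees C, ATP luminescence end point.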
# ATXN2 expr inh – inhibitors of ATXN2 expression | Potency, µM (top dose mostly 57 µM), for the others: at the top dose activity change, negative = inhibition, actives largely listed as inhibitors | 0.72% of 360,000 active | HEK-293 ATXN2-luciferase reporter, luminescence, 24 h; further: on the % scale 0 is the no-effect control and ±100 the full control effect; nearly all actives have a fitted effect of over 55% in size
#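 ATXN2-luciferase reporter cells (luciferase flanked by upstream and downstream ATXN2 gene portions) were treated 24 h at 37 °C with compounds at up to 57 uM. SteadyGlo luminescence gave expression; GF-AFC fluorescence gave viability.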
# HT1080NT lethal – kills 2HG-producing HT-1080-NT fibrosarcoma cells; Potency, µM (series often up to 46.1 µM), for inactives: at the highest dose activity, negative = less viability, actives largely listed as cytotoxic; HT-1080-NT fibrosarcoma viability, CellTiter-Glo ATP luminescence, 48 h; AID 686970; 1.6% of 360,000 active;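 further: NT is the 2HG producing partner of a matched IDH1 knockdown line; 0% = DMSO-treated cells and -100% = media-only wells without cells; nearly all actives have a fitted effect of over 55% in size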
#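 Viability by CellTiter-Glo luminescence after 48 h compound exposure at 37C of HT-1080-NT cells (750/well, RPMI, 5% FBS). % activity scaled between DMSO wells and medium-only wells, then curve-fitted and categorized by curve class.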
# ATXN viability – viability counter-screen for ATXN expression inhibitors; 0.49% of 400,000 active; Potency, µM (titrated, usually from 56.7 µM), most hits filed as cytotoxic; S2 cells (HEK-293 line with an ATXN2-luciferase reporter) viability, CellTiter-Fluor protease fluorescence, 24 h; further: nearly all actives have a fitted effect of over 40% in size
# KB-3-1 cytotox – kills parental KB-3-1 adenocarcinoma cells | 1.4% of 400,000 active | KB-3-1 viability, CellTiter-Glo ATP luminescence, 72 h | Potency, µM (doses to about 46.1 µM), actives largely listed as cytotoxic | AID 1347075; further: on the % scale 0 is the no-effect control and ±100 the full control effect; nearly all actives have a fitted effect of over 60% in size
#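 KB-3-1 cells, DMEM (no phenol red) + 10% FBS; compound by pin transfer, 72 h, 37 °C. Readout: CellTiter-Glo luminescence after 10 min. Data normalized, curve-fitted.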
# Starred values were filed as active, the others as inactive; i = inactive; ? = inconclusive; · = no result shown; ! = a repeat was not active; [ ] = another dose, or the depositor's remark. The call rests on the fitted dose curve; in most records, active means well fitted curve in the direction sought with a large enough effect; inconclusive means small, poorly fitted or top-dose-only effect, or another doubt; inactive means no such curve, though single readings can be large; an effect the other way counts as inactive or inconclusive. Potency means the concentration at half of the fitted maximal effect.
SMILES,HT1080 IDH1KD tx,KB-V1 MDR tox,ATXN2 expr inh,HT1080NT lethal,ATXN viability,KB-3-1 cytotox
Brc1cccc(-c2cnn3c(-c4ccccc4)cc(-c4ccccc4)nc23)c1,·,i,6.1%,·,i,i
O=C(c1ccc(COc2ccc3c(c2)CCC3)o1)N1CCN(c2ccccc2)CC1,-2.3%[9.24 µM],?,-9.5%,?,i,i
Cc1cc(C)c(C)c(S(=O)(=O)N2CCN(c3ncnc4ccccc34)CC2)c1C,23.1µM*,?,·,?,i,18.4µM*
COC(=O)[C@@]12C[C@@H](CC(=O)NCCc3ccccc3OC)C(=O)N(Cc3ccccc3)C1=CCC(C)(C)C2,?,11.6µM*,·,?,·,i
CCOC(=O)C1C(=O)CC(C)(O)C(C(=O)OCC)C1/C=C/c1ccccc1 (centres undefined),-1.1%,18.4µM*,-13.1%,1.5%,i,i
COCCn1c(-c2ccc(Br)cc2)csc1=Nc1cccnc1,-28.2%,?,-28.4%,-28.6%,i,14.6µM*
O=C(NCCc1ccccc1)c1cccc([N+](=O)[O-])c1,9.4%,18.4µM*,17.2%,10.3%,i,i
CC(=O)Nc1nc(-c2ccc3c(c2)OCO3)cs1,0.7%,i,44.3%,8.8%,i,i
CCOC(=O)Cn1c2c(c(=N)c3c1CCC3)CCC2,-23.3%,i,-9.5%,-4.1%,i,?
CCN(CC)CCNC(=O)Cn1ncc2c([nH]c3ccccc32)c1=O,·,i,0.0%,·,i,i
C=CCc1cccc(/C=N/NC(=O)c2ccc3nc[nH]c3c2)c1O,?,i,10µM*,?,i,?
Cc1ccc(-c2cc(C(=O)Nc3ccccc3C(N)=O)c3ccccc3n2)o1,-29.0%,?,-17.6%,-23.8%,?,i
Cc1ccc(NC(=O)C(=O)c2cc(C)n(-c3ccc(F)cc3)c2C)cc1C,·,i,6.0%,·,i,i
CCCOc1ccc(CNC(=O)CCCn2nc(C)c3sc4ccccc4c3c2=O)cc1,·,i,·,·,·,i
CCCC(=O)Nc1ccc2c(c1)nc(CN1CCN(C(=O)OCC)CC1)n2C,-3.5%,i,17.3%,2.9%,i,i
COc1ccccc1C(=O)/C=C/c1ccc(N2CCCCC2)c([N+](=O)[O-])c1,?,10.3µM*,?,?,·,?
CCC(C)Nc1nc(N)c([N+](=O)[O-])c(N2CCCCCC2)n1 (centres undefined),-10.9%,i,-26.8%,-2.7%,i,i
O=C(Cc1cccs1)Nc1nc(-c2ccccc2)cs1,?,16.4µM*,17.5%,-27.7%,i,?
CCCOc1ccc(/C=C/C(=O)Nc2ccc([N+](=O)[O-])cc2)cc1,-3.7%,25.9µM*,?,13µM*,?,7.31µM*
CC(C)OC(=O)c1cc2c(ccn2C)n1CC(=O)N(Cc1ccccc1)c1ccccc1,-28.3%,14.6µM*,43.7%,-6.9%,i,?
CCN(CC)c1ccc(NC(=O)c2cc(Cl)ccc2OC)cc1,20.6µM*,?,17.3%,?,i,i
COc1ccc(CN2CC[C@H]3C=CC[C@@H](C(=O)Nc4ccccc4)[C@H]3C2=O)cc1OC,·,?,·,·,·,i
Cc1ccc(SCCNC(=O)CN(c2ccccc2)S(=O)(=O)N(C)C)cc1,·,i,-0.5%,·,i,i
COc1ccc(-c2n[nH]c3c2C(c2ccc(OC)c(OC)c2)N(c2ccccc2)C3=O)cc1 (centres undefined),?,14.6µM*,3.4%,?,i,?
O=Nc1ccc(/C=C/c2ccnc3ccccc23)cc1,·,i,·,·,·,i
SMILES,HT1080 IDH1KD tx,KB-V1 MDR tox,ATXN2 expr inh,HT1080NT lethal,ATXN viability,KB-3-1 cytotox
CCN(c1cccc(C)c1)S(=O)(=O)c1ccc(-c2cc(C)no2)s1,?,?,·,?,?,4.61µM*
CCC(=O)NC(Nc1sc2c(c1C(=O)OC)CCC2)C(Cl)(Cl)Cl (centres undefined),1.2%,23.1µM*,-16.6%,0.8%,i,?
COc1ccccc1Cc1c(-c2ccc(Cl)cc2)nc2c(C)cc(Br)cn12,?,?,?,?,?,16.4µM*
CCOc1ccccc1NC(=O)c1ccccc1N(C)S(C)(=O)=O,11.0%,i,-10.7%,9.8%,i,i
Fc1cccc(Cl)c1C1SCc2nc3ccccc3n21 (centres undefined),?,23.1µM*,-1.8%,?,i,23.1µM*
c1ccc(CNc2ncnc3ccccc23)cc1,-22.0%,8.2µM*!,-25.8%,-18.5%,i,?
Cc1ccc(-c2cc(C(=O)Nc3nccs3)c3ccccc3n2)c(C)c1,4.3%,13µM*,-20.9%,-3.3%,?,i
CCOc1ccc2nc(N/C(N)=N/C(=S)Nc3ccc(OC)cc3)nc(C)c2c1,-5.5%,i,?,-3.3%,?,i
CC(=O)c1ccc(Nc2nc(-c3sc(C)nc3C)cs2)cc1,2.91µM*,11.6µM*,·,?,?,?
CCCC(c1nnnn1CS(=O)(=O)c1ccc(C)cc1)N1CCN(c2ccccc2)CC1 (centres undefined),-8.9%,?,5.8%,-0.4%,i,i
O=S(=O)(c1cccc2cnccc12)N1CCCNCC1,-14.9%,i,25.1µM*!,?,i,?
CCCCc1nn2c(=O)cc(COC(=O)c3ccc(NC(=O)CCc4ccccc4)cc3)nc2s1,·,i,-10.2%,·,i,i
O=C(Nc1cccc(-c2cccc(Cl)c2)c1)C1CCN(CC2CCOC2)CC1 (centres undefined),?,i,-23.3%,18.4µM*,i,?
O=[N+]([O-])c1ccc(O)c(CSc2nnnn2-c2ccccc2)c1,-0.3%,i,-5.5%,-2.5%,i,i
Cc1ccc(-c2n[nH]c3c2C(c2ccc(C(C)(C)C)cc2)NC3=O)cc1 (centres undefined),·,i,10.3%,·,i,i
COc1ccc(NC(=O)CN(C)S(=O)(=O)c2ccc(C(=O)N3CCOCC3)s2)cc1,·,i,1.9%,·,i,i
CCCn1c(SCC(=O)Nc2nnc(C(C)C)s2)nc2c1c(=O)n(C)c(=O)n2C,7.8%,?,-0.9%,18.7%,i,13µM*
O=C1O[C@@H]2[C@@H](O)[C@H](O)O[C@@H]2[C@H]1O,·,·,·,·,i,·
Cc1cccc(N2CCN(C3C(=O)Nc4ccccc4-n4nnnc43)CC2)c1C (centres undefined),10.3µM*,?,·,?,·,?

# Screening data (PubChem BioAssay)
